VDR inhibitor = Inhibitors of the vitamin D receptor (VDR): qHTS; Vitamin D3 receptor (Homo sapiens), P11473; VDR-SRC2-3 peptide fluorescence polarization, 2 h; Potency, µM, inactives show max response, negative = inhibition, most hits filed as inhibitors; 0.93% of 400,000 active; AID 504847, 2011; further: potency means the concentration at half of the fitted maximal effect; on the % scale 0 is the no-effect control and ±100 the full control effect
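Two reagent solutions held at 4 deg C in the dark were dispensed, compounds pinned at 23 nl, and the mixture incubated 2 h at room temperature. Read-out: fluorescence polarization of VDR–SRC2-3 peptide binding.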
hERG WT inh = qHTS for Inhibitors of KCHN2 3.1: Wildtype qHTS; Voltage-gated inwardly rectifying potassium channel KCNH2 (Homo sapiens), Q12809; U2OS, BacMam KCNH2, thallium flux FluxOr; stronger effect = lower value; activity change, % at 1.84 µM; 0.37% of 340,000 active;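 active means maximum activity change below -70%; inconclusive means maximum activity change between -70% and -50%; inactive means maximum activity change above -50%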; further: on the % scale 0 is the no-effect control and ±100 the full control effect
Target sequence (Q12809 whole entry, looked up): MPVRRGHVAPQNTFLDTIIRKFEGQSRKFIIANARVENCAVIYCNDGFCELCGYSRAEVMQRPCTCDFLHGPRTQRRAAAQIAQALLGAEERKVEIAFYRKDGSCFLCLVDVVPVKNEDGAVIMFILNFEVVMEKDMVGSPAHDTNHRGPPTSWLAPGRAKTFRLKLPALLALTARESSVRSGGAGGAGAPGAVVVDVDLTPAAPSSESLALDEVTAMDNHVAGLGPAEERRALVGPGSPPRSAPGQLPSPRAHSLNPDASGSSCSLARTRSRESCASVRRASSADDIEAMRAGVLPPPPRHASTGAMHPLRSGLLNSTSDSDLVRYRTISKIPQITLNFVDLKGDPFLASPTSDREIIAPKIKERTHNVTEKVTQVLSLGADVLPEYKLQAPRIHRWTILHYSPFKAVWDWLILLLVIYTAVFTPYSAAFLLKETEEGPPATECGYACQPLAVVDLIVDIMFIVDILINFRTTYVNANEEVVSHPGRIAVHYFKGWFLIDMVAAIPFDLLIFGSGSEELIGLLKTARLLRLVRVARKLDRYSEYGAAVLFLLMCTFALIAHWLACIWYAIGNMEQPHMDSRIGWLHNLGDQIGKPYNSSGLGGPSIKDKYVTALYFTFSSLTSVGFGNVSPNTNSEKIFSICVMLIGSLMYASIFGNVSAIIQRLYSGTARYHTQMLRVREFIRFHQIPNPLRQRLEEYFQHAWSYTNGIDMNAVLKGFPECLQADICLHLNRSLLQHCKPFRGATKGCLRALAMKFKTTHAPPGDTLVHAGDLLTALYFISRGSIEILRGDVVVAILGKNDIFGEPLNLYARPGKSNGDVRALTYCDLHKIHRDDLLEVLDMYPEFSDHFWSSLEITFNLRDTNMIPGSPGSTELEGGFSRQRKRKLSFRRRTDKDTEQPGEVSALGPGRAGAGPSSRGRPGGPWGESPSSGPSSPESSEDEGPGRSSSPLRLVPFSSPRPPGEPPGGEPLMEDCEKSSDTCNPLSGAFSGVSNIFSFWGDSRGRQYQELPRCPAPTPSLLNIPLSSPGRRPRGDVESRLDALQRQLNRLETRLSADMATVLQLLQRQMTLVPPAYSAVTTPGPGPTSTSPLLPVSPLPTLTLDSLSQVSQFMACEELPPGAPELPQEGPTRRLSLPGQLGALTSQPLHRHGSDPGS
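U2OS cells transduced with wild-type KCNH2 virus are loaded with FluxOr dye for 45 min, and thallium flux is measured in kinetic reads before and after stimulation buffer. Rate constants are normalized to DMSO controls.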
KCNH2 3.1 inh = qHTS for Inhibitors of KCHN2 3.1: Mutant qHTS; Potassium voltage-gated channel subfamily H member 2, brain isoform KCNH2 3.1 (human); U2OS KCNH2 3.1, thallium flux FluxOr; stronger effect = lower value; activity change, % (tested at about 1.8 µM); 0.95% of 340,000 active;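 active means maximum activity change below -70%; inconclusive means maximum activity change from -70% to -50%; inactive means maximum activity change above -50%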;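 further: thallium influx rate constant from kinetic fluorescence after stimulation buffer; on the % scale 0 is the no-effect control and ±100 the full control effect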
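Virally transduced U2OS (3.1 isoform, 4 h infection in dark at RT) → overnight 37 C → FluxOr + Red40 in HBSS/HEPES, 45 min → stimulation buffer, 2 min kinetic read → rate constant vs DMSO controls.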
PLK1 PBD block = qHTS for Inhibitors of PLK1-PDB (polo-like kinase 1 - polo-box domain): Primary Screen. Serine/threonine-protein kinase PLK1 (Homo sapiens), P53350. Plk1 PBD binding of FITC phosphopeptide, fluorescence polarization. Potency, µM, for the others: max response, negative = inhibition, usual class: inhibitors. 2.8% of 360,000 active. AID 720504, 2013; further: potency means the concentration at half of the fitted maximal effect; series mostly up to about 57 µM; on the % scale 0 is the no-effect control and ±100 the full control effect; nearly all actives have a fitted effect of over 65% in size
MBNL1-CUG inh = qHTS Assay for Inhibitors of MBNL1-poly(CUG) RNA binding; AID 2675, 2010; 0.036% of 280,000 active; TR-FRET MBNL1-His/biotin-(CUG)12 binding, 665/545 ratio; Potency, µM (doses to about 57.5 µM), for inactives: top-dose activity change, negative = inhibition, most hits filed as inhibitors; Muscleblind-like protein 1 (Homo sapiens), Q9NR56; active means well fitted inhibition curve with a large enough effect in the signal ratio, with a control signal flat, not every such curve was filed as active; inconclusive means small, poorly fitted or top-dose-only effect, or effect the other way, or a change in a side signal; inactive means no such curve, though single readings can be large or run the other way; the % refers to the signal ratio; further: potency means the concentration at half of the fitted maximal effect; on the % scale 0 is the no-effect control and ±100 the full control effect
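TR-FRET readout: Ex 340 nm, 665/545 nm emission ratio, normalized to buffer-only (basal) and MBNL1-(CUG)12 controls. Complex of MBNL1-His with Biotin-(CUG)12, compounds 92 nM–58 uM, incubated 60 min at room temperature.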
CBFb RUNX1 block = qHTS Assay for Compounds Blocking the Interaction Between CBF-beta and RUNX1 for the Treatment of Acute Myeloid Leukemia. AlphaScreen CBFb-His/RUNX1-biotin binding, biochemical. Runt-related transcription factor 1 (Homo sapiens) + Core-binding factor subunit beta …. 230,000 tested, under 10 active. Potency, µM (doses to about 59.8 µM), for the others: at the highest dose activity, negative = inhibition, usual class: inhibitors; further: % of control where 0% means no effect
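Bead-based AlphaScreen assay; binding partners His-tagged CBF-beta and biotinylated RUNX1 at 30 nM each. Compound exposure 15 min after a 20-min protein preincubation; bead step 90 min; all steps at room temperature.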
The depositor's hits bear a star; ? = inconclusive; / = no result shown. An excerpt weighted towards active compounds, which were near 3.8% of everything screened. Unless noted, the call rests on the fitted dose curve; in most records, active means well fitted curve in the direction sought with a large enough effect; inconclusive means small, poorly fitted or top-dose-only effect, or another doubt; inactive means no such curve, though single readings can be large; an effect the other way counts as inactive or inconclusive.

SMILES	VDR inhibitor	hERG WT inh	KCNH2 3.1 inh	PLK1 PBD block	MBNL1-CUG inh	CBFb RUNX1 block
CCc1cccc(NC(=O)Cn2nc(-c3ccc(OC)cc3)ccc2=O)c1	11%	/	/	/	/	/
O=c1c2oc3ccccc3c2n(Cc2ccc(Cl)cc2)c(=O)n1Cc1ccco1	7%	/	/	/	/	/
COc1cccc(CNC(=O)C2CCCN(S(=O)(=O)c3ccc4c(ccn4C)c3)C2)c1OC (stereo unspecified)	7%	/	/	/	/	/
CCOC(=O)C1CCCN(C(=O)Cn2ncc3c4ccccc4n(C)c3c2=O)C1 (stereo unspecified)	2%	/	/	/	/	/
Cc1cccc(OCC(=O)NCC(C)(C)N2CCOCC2)c1	-21%	14	-153*	-2%	/	/
CC(=O)c1ccc(N2CCN(CC(O)COC(c3ccccc3)c3ccccc3C)CC2)cc1 (stereo unspecified)	?	-25	-94*	-17%	-3%	/
CN(C)c1ccc(/C=C/C(=O)c2cccc(Br)c2)cc1	-19%	-149*	-115*	5%	7%	?
O=c1c2c3c(sc2n2cnnc2n1-c1ccccc1)N(Cc1ccccc1)CCC3	?	-13	10	30µM*	?	1%
Cc1cccc(C(=O)n2c(=S)nc3ccccn32)c1	79µM*	4	13	24µM*	?	3%
COc1ccccc1CNC(=O)c1ccc(CS(=O)(=O)c2c(Cl)cccc2Cl)o1	-15%	/	/	/	/	/
COc1ccccc1C(=O)Nc1nc2ccccc2[nH]1	?	-8	0	21µM*	3%	/
O=C(c1cc(-c2cccc(Cl)c2)on1)N1CCCC1	-7%	-7	-131*	-3%	-5%	/
O=C(Nc1nnc(COc2ccc(Cl)cc2)s1)C1CCCO1 (stereo unspecified)	-9%	4	-6	6µM*	2%	4%
CC(Nc1oc(-c2ccccc2)nc1-c1ccc(C(F)(F)F)cc1)c1ccccc1 (stereo unspecified)	12%	/	/	/	/	-26%
Cc1cccn(Cc2c(F)cccc2Cl)c1=O	4%	-2	-1	0%	7%	5%
COc1ccccc1N1CCN(CCCC(=O)c2ccc(F)cc2)CC1	1%	45	-70*	-5%	6%	4%
Cc1ccccc1COc1ccc(/C=C(\C#N)C(N)=O)cc1	-2%	4	14	-8%	8%	5%
CO[C@H]1C([C@@]2(C)O[C@@H]2CC=C(C)C)[C@]2(CC[C@H]1OC(=O)/C=C/C=C/C=C/C=C/C(=O)O)CO2 (stereo partly specified)	35µM*	/	/	/	/	-2%
COc1ccc(C(=O)C2CCCN(Cc3cccn3-c3nccs3)C2)cc1OC (stereo unspecified)	0%	-35	?	-8%	-10%	-1%
N=C1/C(=C/c2cccs2)C(=O)N=C2SN=C(SCc3ccccc3)N12	12%	1	1	27µM*	3%	-3%
O=c1c(-c2ccc(Cl)cc2)coc2c(CN3CCOCC3)c(O)ccc12	-3%	1	-5	19µM*	-11%	2%
Cc1ccc(NC(=O)Cc2ccc(-n3c(C)nc4cccnc43)cc2)c(Cl)c1	10%	/	/	/	/	/
O=C(O)c1ccc2c(c1)N(Cc1ccccc1)C(=O)c1ccccc1S2=O (stereo unspecified)	-28%	-4	24	27µM*	-7%	10%
Cc1sc(-n2cccc2)c(C(C)NC(=O)Nc2cccc(C(F)(F)F)c2)c1C (stereo unspecified)	2%	/	/	/	/	/
S=c1nc[nH]c2c1cnn2-c1ccccc1	-6%	0	-2	-2%	/	9%
SMILES	VDR inhibitor	hERG WT inh	KCNH2 3.1 inh	PLK1 PBD block	MBNL1-CUG inh	CBFb RUNX1 block
CCN(CC)CCNC(=O)c1c(C)[nH]c(/C=C2\C(=O)Nc3ccc(F)cc32)c1C	3%	/	/	/	/	/
Cc1ccc(C2CC2c2n[nH]c(=S)n2-c2cccc(C)c2)cc1 (stereo unspecified)	-14%	9	7	24µM*	6%	-9%
COc1ccc(NC(=O)Cn2c(=O)oc3cc(S(=O)(=O)NC(C)C)ccc32)cc1OC	7%	/	/	/	/	/
CCN(CC)c1ccc(/C=C/C(=O)C2C(=O)C=C(C)OC2=O)cc1 (stereo unspecified)	40%	?	-78*	93%	11%	-4%
CCOC(=O)c1ccc(NC(=O)CC2C(=O)N(c3ccc(F)cc3)C(=O)N2Cc2cccnc2)cc1 (stereo unspecified)	3%	/	/	/	/	/
O=C(NCc1ccc(Cl)cc1)C1CCN(c2ncnc3c2nc2n3CCCCC2)CC1	4%	/	/	/	/	/
CC1CCCCN1CC(=O)Nc1ccc(N2CCCCCC2)cc1 (stereo unspecified)	-8%	0	?	-4%	-13%	9%
Cn1c(SCC(=O)NNC(=O)Cc2ccccc2)nc2ccccc2c1=O	?	/	-4	3.4µM*	-6%	4%
Cc1ccc([C@H]2C(C(=O)O)=CC[C@@H](c3ccc(Cl)c(Cl)c3)N2S(=O)(=O)c2ccc(C)cc2)cc1	-26%	5	-3	30µM*	/	/
